According to PubChem BioAssay (Tox21):
Records with an inconclusive call do not appear. A call without a number means that no potency is given here. The source made the active and inactive calls. Calls follow the shape of the dose curve; as a rule, active = well fitted cell-killing curve with a large enough effect in the repeat runs; inconclusive = weak or mixed curves, or effect the other way; inactive = flat fitted curve, though single readings scatter.
Potency is read from the fitted curve at half-maximal effect.

Assay: qHTS RealTime-Glo MT Cell Viability Assay in HepG2 cells - 0 hour (AID 1224889); also: nearly all actives have a fitted effect of over 50% in size
Conditions: RealTime-Glo luminescence; series mostly up to 76.8 µM
Description: U.S. Tox21 Program National Center for Advancing Translational Sciences [NCATS] NIH Chemical Genomics Center [NCGC] U.S. Environmental Protection Agency [EPA] National Institutes of Environmental Health Sciences [NIEHS] National Toxicology Program [NTP] U.S. Food and Drug Administration [FDA] Tox21 Assay Overview: Measure of cell viability is critical in the cell-base assay. Analysis of cell viability is necessary for the characterization of cell responses to cytotoxic drugs and environmental stress. A RealTime-Glo MT Cell Viability Assay to monitor cell viability in real time of continues cell culture during 40 hours of compound treatment was used to screen Tox21 10K library compounds in HepG2 cells. The RealTime-Glo MT Cell Viability Assay is a nonlytic, homogeneous, bioluminescent method to measure cell viability in real time using a simple, plate-based method. The assay involves adding NanoLuc luciferase and a cell-permeant prosubstrate to cells in culture. Viable cells reduce the proprietary prosubstrate to generate a substrate for NanoLuc luciferase. This substrate diffuses from cells into the surrounding culture medium, where it is rapidly used by the NanoLuc Enzyme to produce a luminescent signal. The signal correlates with the number of viable cells, making the assay well suited for cytotoxicity studies.
Tox21 Assay Protocol Summary: The mixture of HepG2 cell suspension and reagents were dispensed at 600cells/6 ul/well in 1536-well tissue culture treated black solid bottom plates using a Multidrop dispenser. After the assay plates were incubated at a 37 C/5% CO2 incubator for 5 hours, 23 nL of compounds dissolved in DMSO, positive and negative controls was transferred to the assay plate by a pintool work station. The plates were incubated at 37 C for 40 hours. The luminescence intensity were measured at 0h, 8h, 16h, 24h, 32h and 40h time points using ViewLux plate reader during compound treatment.
With `CCCCC/C=C/C=C/C=O` the Potency was “inactive”.
With `O=Cc1ccccc1O` the Potency was “inactive”.
In the case of `C=C(C)C1CC=C(C)CC1` (stereo not given), the Potency is reported as “inactive”.
In the case of `COc1ccc(C(=O)CC(=O)c2ccc(C(C)(C)C)cc2)cc1`, the Potency is reported as “inactive”.
With `COC(=O)Nc1nc2ccc(S(=O)c3ccccc3)cc2[nH]1` (stereo not given) the Potency was “inactive”.
With `OC1CCCCCCCCCCC1` the Potency was “inactive”.
For `O=C1OC2(c3cc(Br)c(O)c(Br)c3Oc3c2cc(Br)c(O)c3Br)c2c(Cl)c(Cl)c(Cl)c(Cl)c21`, the Potency was 55 µM (active).
With `Cc1[nH]c(=O)c(C#N)cc1-c1ccncc1` the Potency was “inactive”.
In the case of `O=CCCCC=O`, the Potency is reported as “inactive”.
In the case of `CCCCOCCOCCOCCO`, the Potency is reported as “inactive”.
For `OC[C@H]1O[C@@H]2O[C@H]3[C@H](O)[C@@H](O)[C@@H](O[C@H]4[C@H](O)[C@@H](O)[C@@H](O[C@H]5[C@H](O)[C@@H](O)[C@@H](O[C@H]6[C@H](O)[C@@H](O)[C@@H](O[C@H]7[C@H](O)[C@@H](O)[C@@H](O[C@H]8[C@H](O)[C@@H](O)[C@@H](O[C@H]1[C@H](O)[C@H]2O)O[C@@H]8CO)O[C@@H]7CO)O[C@@H]6CO)O[C@@H]5CO)O[C@@H]4CO)O[C@@H]3CO`, the Potency was “inactive”.
In the case of `c1ccc2c(c1)Oc1ccccc1S2`, the Potency is reported as “inactive”.
With `CCC(C)(O)CCCC(C)C` (stereo not given) the Potency was “inactive”.
For `CC(CCC(=O)O)(c1ccc(O)cc1)c1ccc(O)cc1`, the Potency was “inactive”.
In the case of `CC(C)OC=O`, the Potency is reported as “inactive”.
In the case of `Cc1ncc[nH]1`, the Potency is reported as “inactive”.
With `c1cc(N(CC2CO2)CC2CO2)ccc1OCC1CO1` (stereo not given) the Potency was “inactive”.
For `CCC(C)OC(=O)c1ccc(O)cc1` (stereo not given), the Potency was “inactive”.
For `COc1cccc2c1C(=O)c1c(O)c3c(c(O)c1C2=O)C[C@@](O)(C(=O)CO)C[C@@H]3O[C@H]1C[C@H](N)[C@H](O)[C@H](C)O1`, the Potency was “inactive”.
With `O=C(c1ccc(OCCN2CCCCC2)cc1)c1c(-c2ccc(O)cc2)sc2cc(O)ccc12` the Potency was “inactive”.
For `O=[N+]([O-])c1ccc2c(c1)Cc1ccccc1-2`, the Potency was “inactive”.
With `CC(C)=CCCC(C)CCO` (stereo not given) the Potency was “inactive”.
For `CCCCOCCOCCO`, the Potency was “inactive”.
In the case of `Cn1cnc([N+](=O)[O-])c1Sc1ncnc2nc[nH]c12`, the Potency is reported as “inactive”.
With `COC(C)COC(C)COC(C)CO` (stereo not given) the Potency was “inactive”.
With `O=C1c2cccc(O)c2C(=O)c2c(O)cccc21` the Potency was “inactive”.
With `Cc1c(C(N)=O)cc([N+](=O)[O-])cc1[N+](=O)[O-]` the Potency was “inactive”.
With `CCCCc1oc2ccccc2c1C(=O)c1cc(I)c(OCCN(CC)CC)c(I)c1` the Potency was “inactive”.
For `COc1ccc(OC)c(C(O)CNC(=O)CN)c1` (stereo not given), the Potency was “inactive”.
For `S=C(NC1CCCCC1)NC1CCCCC1`, the Potency was “inactive”.
With `CC(C)Oc1ccc2c(=O)c(-c3ccccc3)coc2c1` the Potency was “inactive”.
For `c1ccc2cc(Nc3ccc(Nc4ccc5ccccc5c4)cc3)ccc2c1`, the Potency was “inactive”.
In the case of `CC(C)OB(OC(C)C)OC(C)C`, the Potency is reported as “inactive”.
In the case of `c1ccc(Nc2ccccc2)cc1`, the Potency is reported as “inactive”.
For `c1cc(-c2ccncc2)ccn1`, the Potency was “inactive”.
For `C[Si](C)(C)O[Si](C)(C)C`, the Potency was “inactive”.
With `Cc1cc2nc3c(=O)[nH]c(=O)nc-3n(C[C@H](O)[C@H](O)[C@H](O)CO)c2cc1C` the Potency was “inactive”.
In the case of `COC(=O)CCC(=O)OC`, the Potency is reported as “inactive”.
In the case of `CN(C)c1nc(N(C)C)nc(N(C)C)n1`, the Potency is reported as “inactive”.
For `O=C(/C=C/c1ccccc1)OCc1ccccc1`, the Potency was “inactive”.
